The list is not random: actives were taken first. Their share in the collection is about 9.6%.
Autophagy HCS: autophagy modulation, high-content screen | calls only at 10 µM (by protocol) | hit rate 0.98% among 190,000 | MEF GFP-LC3 puncta imaging; test concentration mostly 10 µM;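 active means percentage of spot-positive cells more than 3 SD above its plate mean, without a fluorescence outlier flag or 80% toxicity; inconclusive means no clear call, values can overlap the other calls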;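 further: spot-positive cell cutoff set from DMSO-treated cells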
Insulin prom up: MIN6 insulin promoter up-regulation. z-score at 5 µM. hit rate 0.3% among 190,000. MIN6 insulin promoter-GFP reporter, high-content imaging; hits give high values;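 active means z-score above 3 at 5 µM with at least 500 cells counted in the well; inconclusive means wells under 500 cells, flagged as cytotoxic or low count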
PTEN del growth: growth suppressors of cells with PTEN tumor suppressor deletion; hit rate 1.2% among 140,000; HCT116 PTEN-null viability, CellTiter-Glo, 60 h; hits give low values; viability, % at 10 µM; AID 827;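 active means viability at or below a set limit, 4 SD under the median of all tested compounds, cut at about 3.7% in these data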;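 further: PTEN knockout HCT116 line with beta catenin targeted HCT116 as companion control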
bCat KO growth: beta-catenin-lacking colon tumor cell growth suppression; HCT116 beta-catenin knockout viability, CellTiter-Glo, 60 h; hits give low values; viability, % at 10 µM; hit rate 1.5% among 140,000;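 active means viability at or under a set limit, the compound median less 4 SD, cut at about 6% in these data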;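 further: 0% = Hyamine 1622 control at 20 µM and 100% = untreated cell control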
INS promoter inh: TRM-6 insulin promoter activity inhibition; TRM-6 cells (human fetal islet line), insulin promoter-eGFP reporter, imaging; reporter expression induced with tamoxifen; inhibition, % at 2 µM; hit rate 0.9% among 130,000;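 active means inhibition above the mean plus 3 SD, with well images judged a real hit on visual review, cut at about 60% in these data, passing the limit was not always enough; inconclusive means inhibition over the cutoff but images rejected on review; inactive means inhibition not above the cutoff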
Lmaj promast: reduces viability of Leishmania major promastigotes. inhibition, % at 10 µM. hit rate 9% among 200,000. AID 1063. resazurin fluorescence viability; in the data active means inhibition above about 50%;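 further: promastigotes grown with compound for 44 hours at 28 °C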
L major 1uM: L. major promastigote growth inhibition, 1 uM repeat; inhibition, % at 1 µM; shares compounds with Lmaj promast; hit rate 13% among 1,100; resazurin fluorescence, 48 h;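 active means inhibition above about 50% in both repeat tests, limit read from the data; inconclusive means one repeat under the set limit, the other over it; inactive means both repeats under the set limit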
The depositor's hits bear a star; i = inactive; ? = inconclusive; nt = no result shown; + = active, no number.

SMILES | Autophagy HCS | Insulin prom up | PTEN del growth | bCat KO growth | INS promoter inh | Lmaj promast | L major 1uM
COC(=O)c1sc(N)c(C(=O)OC)c1COC(=O)[C@@H](NS(=O)(=O)c1cccc(Cl)c1)C(C)C | i | nt | 49 | 60 | 16 | 23 | nt
COc1cccc(Cn2cnc3c(NS(=O)(=O)c4ccc(Cl)cc4Cl)c(C)c(C)cc32)c1 | i | nt | 84 | 93 | 4 | -1 | nt
CNC(=O)c1nnn(Cc2ccccc2)c1NC(C)=O | i | 0.04 | 101 | 97 | 10 | -5 | nt
COc1cc(SC)ccc1C(=O)Nc1ccc(Br)cn1 | nt | -1.8 | nt | nt | nt | nt | nt
COc1ccc(NC(=O)CCc2nc3ccccc3s2)c(OC)c1 | i | 0.79 | nt | nt | nt | 5 | nt
CCOC(=O)/C(=C/c1c(C)n(C)c2ccc([N+](=O)[O-])cc12)C(C)=O | i | 0.43 | 45 | 39 | -15 | 83* | 22
Cc1nn(Cc2n[nH]c(=S)n2Cc2ccccc2)c(C)c1Cl | i | -0.83 | 93 | 83 | -13 | 90* | -11
NCCCCCc1nnc(SCc2cccc(Cl)c2)o1 | i | -0.24 | 106 | 96 | nt | 98* | -6
CCOC(=O)C1=Nc2ccccc2C1=[N+]=[N-] | i | -2.8 | 56 | 61 | nt | 79* | 46
CCC(C)N(C(=O)C(F)(F)F)C(C(=O)NC1CCCCC1)c1ccncc1 (configuration not stated) | i | nt | 89 | 108 | -52 | -6 | nt
C(=C/c1nccc2c1[nH]c1ccccc12)/c1ccc2c(c1)OCO2 | i | nt | nt | nt | -226 | 96* | 5
COc1ccccc1-n1c(=O)[nH]c2c(C(N)=O)nc(C3CCCCC3)nc21 | i | -0.47 | 83 | 72 | nt | 84* | 0
O=C(CSc1nnc(Cc2ccccc2)o1)NC1CC2CCC1C2 (configuration not stated) | i | nt | 97 | 95 | 71 | -6 | nt
N#CC1=C(N)C(C#N)(C#N)C(c2cccnc2)C2CCCC=C12 (configuration not stated) | i | 0.39 | 92 | 96 | 20 | 33 | nt
CNCCC(Oc1ccc(C(F)(F)F)cc1)c1ccccc1 (configuration not stated) | i | nt | 55 | 49 | -33 | 90* | -20
OCCNCc1cccc(Br)c1 | i | -0.06 | nt | nt | nt | -5 | nt
CCOc1ccc(NC(=O)CC2C(=O)N(c3ccccc3)C(=S)N2Cc2ccccn2)cc1 (configuration not stated) | i | -0.66 | 82 | 76 | -58 | 9 | nt
CC1Cc2cc(/C(O)=C3/C(=O)C(=O)N(Cc4ccco4)C3c3cccs3)ccc2O1 (configuration not stated) | i | nt | 84 | 86 | 19 | -5 | nt
COc1ccc(NC(=O)/C(Cl)=C(/Cl)S(=O)Cc2ccccc2Cl)cn1 (configuration not stated) | i | ? | nt | nt | i | 101* | 100*
COc1ccc(-c2cn[nH]c2N)cc1 | i | -0.7 | 97 | 95 | -21 | -4 | nt
Cc1ccc2cc(C#N)c(SCC(=O)N3CCCC3)nc2c1 | nt | -0.01 | nt | nt | nt | nt | nt
CCCOc1ccc(N)cc1N | i | -0.53 | 81 | 94 | nt | 74* | -14
Cn1c(SCCN2CCCCC2)nnc1-c1ccccc1Br | i | -0.04 | 92 | 98 | -11 | 73* | -2
O=C(CN1CCCCC1)N1CCCc2c1c(=O)oc1ccc(OCc3ccccc3)cc21 | i | nt | 13 | 33 | -3 | 67* | -2
N=C(N)CCCOc1ccccc1-c1ccccc1 | i | -1.5 | 78 | 81 | -14 | 53* | -11
SMILES | Autophagy HCS | Insulin prom up | PTEN del growth | bCat KO growth | INS promoter inh | Lmaj promast | L major 1uM
C(=N\Nc1nc2ccccc2s1)/c1ccc2c(c1)OCO2 | i | 1.1 | 89 | 89 | nt | 6 | nt
FC(F)(F)c1nnc2c(Sc3ccccn3)nc3ccccc3n12 | i | 0.6 | 2.7* | 2.1* | nt | 94* | 14
C/C(=N\NC(=S)NCCc1ccccc1)c1ccc(C#N)cc1 | i | -0.11 | 91 | 101 | -8 | -2 | nt
Cc1cccc(-n2c3nc(=O)[nH]c(=O)c-3cc3cc([N+](=O)[O-])ccc32)c1 | i | -0.15 | 20 | 17 | -29 | 95* | 15
CCOC(=O)CNC(=O)COc1ccc(Cl)cc1Br | i | 0.37 | 101 | 95 | 11 | -6 | nt
O=C(O)c1c(C(=O)N2N=C3/C(=C/c4ccccc4)CCCC3C2c2ccccc2)cccc1[N+](=O)[O-] (configuration not stated) | i | nt | nt | nt | nt | -4 | nt
O=C(CN(c1ccccc1)S(=O)(=O)c1ccc(F)cc1)N1CCCCCC1 | i | -1.3 | 97 | 84 | -60 | 7 | nt
C[C@H]1CC[C@H]2C(=O)N3[C@H](c4cccc(N5CCCC5=O)c4)[C@@H](C)CC[C@H]3C(=O)N2[C@@H]1c1cccc(N2CCCC2=O)c1 | i | 0.51 | 93 | 95 | -67 | 82* | -14
CCCCOC(=O)Nc1ccc(S(=O)(=O)Nc2cc(C)nc(C)n2)cc1 | i | -0.08 | 108 | 102 | -20 | -5 | nt
O=C1c2ccccc2CCCC12N=NCC2c1cccc2ccccc12 (configuration not stated) | i | 0.54 | 58 | 55 | nt | 53* | 7
CCOC(=O)C1=C(C)NC(SC)=NC1c1ccc(OC)cc1 (configuration not stated) | i | 0.05 | 101 | 91 | -438 | 12 | nt
CC(=O)N1CCN(Cc2nc(C(c3ccccc3)c3ccccc3)no2)CC1 | i | 0.27 | nt | nt | -14 | -1 | nt
COC(=O)CN(c1cc(Cl)ccc1OC)S(=O)(=O)c1ccc(C)cc1 | nt | -0.16 | nt | nt | nt | nt | nt
COc1ccc(N2CCN(C(=O)CCNC(=O)c3ccccc3)CC2)cc1 | i | 0.55 | nt | nt | 5 | -3 | nt
COc1ccc2ncc(S(=O)(=O)c3ccccc3)c(N3CCC4(CC3)OCCO4)c2c1 | i | -1.1 | 72 | 72 | -48 | 6 | nt
COc1ccccc1-n1cnc2c(c1=O)c1nc3ccccc3nc1n2-c1ccc(C)c(C)c1 | i | -0.56 | 18 | 30 | nt | 97* | 97*
COc1ccc(NC(=O)O/N=C/c2c(C)nn(C(C)(C)C)c2C)cc1 | nt | -0.86 | nt | nt | nt | nt | nt
CC(=O)c1c(N2CCN(c3cccc(Cl)c3)CC2)nc(=S)n(-c2ccccc2)c1C | i | -0.84 | 97 | 94 | 31 | 91* | -9
O=C(c1ccccc1)c1c2c(cc3sc4ccccc4[n+]13)-c1cccc3cccc-2c13 | + | ? | 2.3* | 2.1* | -233 | 100* | 100*
CC(C)C(NS(=O)(=O)c1cccc2nsnc12)C(=O)Nc1nc2ccc(Cl)cc2s1 (configuration not stated) | i | -1.2 | 63 | 51 | nt | 90* | -29
CCCOP(=O)(OCCC)c1c([N+](=O)[O-])cc(C(F)(F)F)cc1[N+](=O)[O-] | i | nt | 10 | 8 | -9 | 54* | 1
CCn1c(SCC(=O)Nc2ccccc2)nnc1C1CCCCC1 | i | nt | 95 | 91 | 31 | 6 | nt
COc1ccc(-[n+]2c(C)cc(/C=C3\Sc4ccccc4N3C)cc2C)cc1 | ? | ? | nt | nt | -400 | 101* | 101*

Screening results as filed in PubChem.
